Laboratory results as given in PubChem BioAssay (NCATS).
Records with an inconclusive call do not appear. Values without a mark were called inactive. The call rests on the fitted dose curve; in most records, active means well fitted curve in the direction sought with a large enough effect; inconclusive means small, poorly fitted or top-dose-only effect, or another doubt; inactive means no such curve, though single readings can be large; an effect the other way counts as inactive or inconclusive.

What follows are compounds tested on Zika virus NS2B-NS3 protease (linked construct) (assay: Primary screen NINDS Rhodamine qHTS for Zika virus inhibitors (AID 1347160; further: on the % scale 0 is the no-effect control and ±100 the full control effect; nearly all actives have a fitted effect of over 55% in size)). Conditions: purified NS2B-NS3 protease, Rhodamine110 substrate fluorescence; series mostly up to 57.1 µM; activity change, negative = inhibition: at the top concentration.
How it was run: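 Percent inhibition, normalized to uninhibited and enzyme-free controls, is fitted to a 4-parameter Hill equation. Fluorescence change comes from a 15-min cleavage of 1.5 microM bis-peptide Rhodamine110 substrate by 25 nM linked NS2B-NS3 at room temperature.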

Row | SMILES | activity change, negative = inhibition
1 | COc1cc2c(cc1OC)[C@@]13CCN4CC5=CCO[C@H]6CC(=O)N2[C@H]1[C@H]6[C@H]5C[C@H]43 | -2.43% [at 33.1 µM]
2 | CN[C@H]1[C@H](O)[C@H](O[C@@H]2[C@@H](O)[C@H](O[C@H]3O[C@H]([C@H](C)O)[C@@H](O)[C@H](O)[C@H]3N)[C@@H](N)C[C@H]2N)OC[C@@]1(C)O | -6%
3 | COC1CC(O[C@H]2CC[C@@]3(C)C(=CCC4C3C(O)[C@@H](O)[C@]3(C)[C@@H](C(C)=O)CC[C@]43O)C2)OC(C)C1OC1CC(OC)C(OC2OC(C)C(O)C(O)C2O)C(C)O1 (stereo partly drawn) | 17.3% [at 15.1 µM]

What follows are compounds tested against Lysine-specific demethylase 5B (Homo sapiens) (UniProt Q9UGL1) (assay: Optimization screen for KDM5B Histone Demethylases FDH coupled qHTS against the LOPAC library (AID 1347166; further: 0% is about no effect)). Conditions: KDM5B demethylation, FDH-coupled NADH fluorescence (FDH is formaldehyde dehydrogenase); series mostly up to 57.5 µM; activity, negative = inhibition: at the top concentration.
How it was run: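 KDM5BDeltaAP (200nM final) preincubated 10 min with compound, then 12.5uM H3K4Me3, 25uM a-ketoglutarate, ascorbate, Fe(II), NAD+ and FDH added; 50mM HEPES pH 7.5, 0.01% Tween-20. NADH fluorescence (340/450 nm) change over 30 min, room temperature.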

Sequence of Lysine-specific demethylase 5B (Homo sapiens) (Q9UGL1 whole entry, looked up): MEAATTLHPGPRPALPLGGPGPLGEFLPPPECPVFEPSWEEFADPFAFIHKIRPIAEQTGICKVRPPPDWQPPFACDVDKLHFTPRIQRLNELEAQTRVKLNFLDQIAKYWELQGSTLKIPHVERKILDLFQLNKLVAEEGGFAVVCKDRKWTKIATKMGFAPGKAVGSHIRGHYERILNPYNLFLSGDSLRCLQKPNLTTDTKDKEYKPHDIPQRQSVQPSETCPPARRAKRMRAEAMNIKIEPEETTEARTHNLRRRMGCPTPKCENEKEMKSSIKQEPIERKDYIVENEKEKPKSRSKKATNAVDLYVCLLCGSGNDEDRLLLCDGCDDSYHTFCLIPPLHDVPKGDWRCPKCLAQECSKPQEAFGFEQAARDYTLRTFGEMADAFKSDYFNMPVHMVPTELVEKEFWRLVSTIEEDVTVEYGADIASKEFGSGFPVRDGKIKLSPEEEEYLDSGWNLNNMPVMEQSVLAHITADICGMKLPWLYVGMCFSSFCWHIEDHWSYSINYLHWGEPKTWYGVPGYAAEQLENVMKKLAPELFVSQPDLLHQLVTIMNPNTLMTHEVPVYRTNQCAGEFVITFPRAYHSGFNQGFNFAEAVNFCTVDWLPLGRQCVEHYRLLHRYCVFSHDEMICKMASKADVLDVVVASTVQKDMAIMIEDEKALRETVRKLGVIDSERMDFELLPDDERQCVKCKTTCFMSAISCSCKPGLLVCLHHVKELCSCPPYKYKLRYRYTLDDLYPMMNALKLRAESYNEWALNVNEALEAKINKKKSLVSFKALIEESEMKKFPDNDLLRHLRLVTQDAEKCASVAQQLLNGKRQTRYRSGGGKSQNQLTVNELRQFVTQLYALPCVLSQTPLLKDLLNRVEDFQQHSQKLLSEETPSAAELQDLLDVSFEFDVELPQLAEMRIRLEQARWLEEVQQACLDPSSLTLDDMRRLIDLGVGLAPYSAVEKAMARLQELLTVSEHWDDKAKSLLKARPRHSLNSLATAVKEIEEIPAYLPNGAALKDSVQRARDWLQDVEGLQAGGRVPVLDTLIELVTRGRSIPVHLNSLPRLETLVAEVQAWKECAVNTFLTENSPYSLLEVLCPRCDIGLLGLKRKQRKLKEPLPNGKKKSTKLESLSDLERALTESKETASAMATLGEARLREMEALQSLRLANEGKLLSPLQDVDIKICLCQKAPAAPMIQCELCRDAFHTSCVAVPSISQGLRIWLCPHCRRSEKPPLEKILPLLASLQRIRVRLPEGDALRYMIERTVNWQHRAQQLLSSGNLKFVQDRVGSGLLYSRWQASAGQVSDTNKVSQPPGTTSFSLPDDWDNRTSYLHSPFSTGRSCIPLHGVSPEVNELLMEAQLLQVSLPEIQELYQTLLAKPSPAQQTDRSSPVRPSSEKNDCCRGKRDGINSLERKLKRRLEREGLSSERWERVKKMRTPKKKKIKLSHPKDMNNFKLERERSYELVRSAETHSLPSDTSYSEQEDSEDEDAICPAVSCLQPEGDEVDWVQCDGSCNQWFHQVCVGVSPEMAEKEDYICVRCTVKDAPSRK

Row | SMILES | activity, negative = inhibition
4 | O=C1CC[C@@]2(O)C3Cc4ccc(O)c5c4C2(CCN3CC2CC2)[C@H]1O5 (stereo partly drawn) | -8.44%
5 | Oc1ccc2c3c1O[C@H]1c4oc5ccccc5c4C[C@@]4(O)C(C2)N(CC2CC2)CCC314 (stereo partly drawn) | -6.3%
6 | CCCC[N+]1(C)C2CC(OC(=O)[C@H](CO)c3ccccc3)CC1C1OC12 (stereo partly drawn) | -5.22%
7 | C[N+]1(C)C2CCC1CC(OC(=O)c1c[nH]c3ccccc13)C2 (stereo not drawn) | -18.2%
8 | OC1CCCCC1N1CCC(c2ccccc2)CC1 (stereo not drawn) | 7.83%
9 | COc1ccc2c(c1)C13CCCCC1C(C2)N(C)CC3 (stereo not drawn) | -2.99%
10 | C[C@@H]1[C@@H]2Cc3ccc(O)cc3[C@@]1(C)CCN2CC1CC1 | -5.68%
11 | Clc1cc(I)cc(Cl)c1NC1=NCCN1 | -4.43%
12 | C/C(O)=C(\C#N)C(=O)Nc1cc(Br)ccc1Br | 2.28%
13 | NC(=O)c1ccc(OCC(O)CN2CC=C(c3ccc(F)cc3)CC2)cc1 (stereo not drawn) | -1.24%
14 | CC(C)(O)[C@@H]1C2OC(=O)[C@@H]1[C@]1(O)C[C@H]3O[C@]34C(=O)O[C@H]2[C@]14C (tested in a mixture with another compound) | -1.39%
15 | C[C@H](N)CN1CCc2ccc(Br)cc21 | -16%
16 | Cc1o[nH]c(=O)c1CC(N)C(=O)O (stereo not drawn) | -7.58%
17 | CC12NC(Cc3ccccc31)c1ccccc12 (stereo not drawn) | -3.5%
18 | CCOC(=O)c1ncn2c1[C@@H]1CCCN1C(=O)c1cc(OC)ccc1-2 | -4.6%
19 | C=CCN1CC[C@]23c4c5ccc(O)c4O[C@@H]2/C(=N/N=C2\CC[C@@]4(O)C6Cc7ccc(O)c8c7[C@@]4(CCN6CC=C)[C@@H]2O8)CC[C@@]3(O)C1C5 | -20.9%
20 | CCCn1c(C)c(C(=O)c2ccc3ccccc3c2)c2ccccc21 | -11.5%
21 | C=CCN1CCC23c4c5ccc(O)c4O[C@H]2C(=O)CC[C@@]3(O)C1C5 (stereo partly drawn) | 3.75%
22 | COc1ccc2c(c1)[C@@]13CCCC[C@H]1[C@@H](C2)NCC3 | -7.23%
23 | COc1ccc(OC)c(C(O)C(C)N)c1 (stereo not drawn) | 0.484%
24 | CC1(C(=O)O)C2CCC(O2)C1(C)C(=O)O (stereo not drawn) | -0.0378%
25 | COc1cc(CC(C)N)c(OC)cc1I (stereo not drawn) | -8.43%
26 | CCCN1CCC[C@@H](c2cccc(O)c2)C1 | -4.19%
27 | CC(=O)NBr | -2.75%
28 | O=C1C=CC(=O)C=C1 | 3%
29 | NC(=O)c1cc(N2CC2)c([N+](=O)[O-])cc1[N+](=O)[O-] | -2.23%
30 | CN1CCc2cccc(Cl)c2CC1 | -4%
31 | CC(C)NP(=O)(NC(C)C)OP(=O)(NC(C)C)NC(C)C | -4.02%
32 | C=CCN(C1=NCCN1)c1c(Cl)cccc1Cl | -4.1%
33 | COc1ccc2c(c1)c(CCN1CCOCC1)c(C)n2C(=O)c1cccc(Cl)c1Cl | -11%
